In PubChem BioAssay AID1159580 (chemical genetic matrix, 2015):
The whole screen tested about 5,500 compounds, of which about 2,000 (36%) were called active. Roughly 18% stayed inconclusive and do not appear here. The list shows a part of the results. Unmarked numbers belong to inactive results. No stated cut-off is given here; in the data, active means normalized growth mostly below about 0.91 (no sharp cut-off); inconclusive means no clear call, values can overlap the other calls; inactive means mostly above about 0.92.

Test: chemical genetic growth profiling, strain panel (AID 1159580);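 further: tested at 20 µM; growth read once vehicle control cultures reached saturation at 30 °C; 1 = growth at the plate median or of vehicle wells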
Details: S. cerevisiae deletion strains, growth OD

CCCCC/C=C\C/C=C\C/C=C\C/C=C\CCCC(=O)O
normalized growth (locus YAL013W, strain DEP1, stronger effect = lower value): 0.987 | normalized growth (locus YAL021C, strain ccr4, stronger effect = lower value): 0.986 | normalized growth (locus YAL026C, strain drs2, stronger effect = lower value): 0.831 (active) | normalized growth (locus YAL030W, strain snc1, stronger effect = lower value): 0.978 | normalized growth (locus YBL061C, strain skt5, stronger effect = lower value): 0.962 | normalized growth (locus YBR009C, strain hhf1, stronger effect = lower value): 0.952 | normalized growth (locus YBR021W, strain FUR4, stronger effect = lower value): 0.95 | normalized growth (locus YBR023C, strain chs3, stronger effect = lower value): 0.963 | normalized growth (locus YBR171W, strain sec66, stronger effect = lower value): 0.979 | normalized growth (locus YBR229C, strain ROT2, stronger effect = lower value): 0.994 | normalized growth (locus YBR231C, strain swc5, stronger effect = lower value): 0.975 | normalized growth (locus YBR279W, strain paf1, stronger effect = lower value): 0.976 | normalized growth (locus YCL011C, strain gbp2, stronger effect = lower value): 0.971 | normalized growth (locus YCL016C, strain dcc1, stronger effect = lower value): 0.974 | normalized growth (locus YCL029C, strain bik1, stronger effect = lower value): 0.986 | normalized growth (locus YCL061C, strain MRC1, stronger effect = lower value): 0.975 | normalized growth (locus YCL069W, strain vba3, stronger effect = lower value): 0.969 | normalized growth (locus YCR088W, strain abp1, stronger effect = lower value): 0.975 | normalized growth (locus YDL005C, strain med2, stronger effect = lower value): 0.984 | normalized growth (locus YDL035C, strain GPR1, stronger effect = lower value): 0.953 | normalized growth (locus YDL040C, strain nat1, stronger effect = lower value): 0.97 | normalized growth (locus YDL074C, strain BRE1, stronger effect = lower value): 0.916 | normalized growth (locus YDL101C, strain DUN1, stronger effect = lower value): 0.989 | normalized growth (locus YDL134C, strain PPH21, stronger effect = lower value): 0.984 | normalized growth (locus YDL185W, strain tfp1, stronger effect = lower value): 0.974 | normalized growth (locus YDL192W, strain arf1, stronger effect = lower value): 0.965 | normalized growth (locus YDR001C, strain nth1, stronger effect = lower value): 0.972 | normalized growth (locus YDR069C, strain doa4, stronger effect = lower value): 0.993 | normalized growth (locus YDR101C, strain arx1, stronger effect = lower value): 0.968 | normalized growth (locus YDR137W, strain rgp1, stronger effect = lower value): 0.846 (active) | normalized growth (locus YDR150W, strain NUM1, stronger effect = lower value): 0.99 | normalized growth (locus YDR159W, strain sac3, stronger effect = lower value): 0.926 | normalized growth (locus YDR162C, strain NBP2, stronger effect = lower value): 0.967 | normalized growth (locus YDR195W, strain ref2): 1.01 | normalized growth (locus YDR297W, strain sur2, stronger effect = lower value): 0.972 | normalized growth (locus YDR318W, strain mcm21, stronger effect = lower value): 0.957 | normalized growth (locus YDR334W, strain swr1, stronger effect = lower value): 0.969 | normalized growth (locus YDR335W, strain msn5, stronger effect = lower value): 0.971 | normalized growth (locus YDR388W, stronger effect = lower value): 0.979 | normalized growth (locus YDR392W, strain spt3, stronger effect = lower value): 0.474 (active) | normalized growth (locus YDR502C, strain sam2, stronger effect = lower value): 0.977 | normalized growth (locus YEL003W, strain gim4, stronger effect = lower value): 0.975 | normalized growth (locus YEL037C, strain rad23, stronger effect = lower value): 0.974 | normalized growth (locus YEL061C, strain CIN8 (second series), stronger effect = lower value): 0.966 | normalized growth (locus YEL061C, strain CIN8, stronger effect = lower value): 0.982 | normalized growth (locus YER015W, strain faa2, stronger effect = lower value): 0.973 | normalized growth (locus YER016W, strain bim1, stronger effect = lower value): 0.978 | normalized growth (locus YER110C, stronger effect = lower value): 0.976 | normalized growth (locus YER111C, strain swi4, stronger effect = lower value): 0.963 | normalized growth (locus YER155C, strain BEM2 (second series), stronger effect = lower value): 0.746 (active) | normalized growth (locus YER155C, strain BEM2, stronger effect = lower value): 0.984 | normalized growth (locus YER167W, strain BCK2, stronger effect = lower value): 0.945 | normalized growth (locus YFR010W, strain ubp6, stronger effect = lower value): 0.974 | normalized growth (locus YGL078C, strain dbp3, stronger effect = lower value): 0.951 | normalized growth (locus YGL086W, strain mad1, stronger effect = lower value): 0.976 | normalized growth (locus YGL167C, strain pmr1, stronger effect = lower value): 0.958 | normalized growth (locus YGL173C, strain kem1, stronger effect = lower value): 0.96 | normalized growth (locus YGL227W, strain vid30, stronger effect = lower value): 0.988 | normalized growth (locus YGL240W, strain doc1, stronger effect = lower value): 0.963 | normalized growth (locus YGL248W, strain PDE1, stronger effect = lower value): 0.985 | normalized growth (locus YGL253W, strain hxk2, stronger effect = lower value): 0.974 | normalized growth (locus YGR078C, strain PAC10, stronger effect = lower value): 0.945 | normalized growth (locus YGR135W, strain pre9, stronger effect = lower value): 0.971 | normalized growth (locus YGR229C, strain SMI1, stronger effect = lower value): 0.877 | normalized growth (locus YGR252W, strain gcn5, stronger effect = lower value): 1.01 | normalized growth (locus YHR013C, strain ard1, stronger effect = lower value): 0.855 | normalized growth (locus YHR027C, strain rpn1, stronger effect = lower value): 0.981 | normalized growth (locus YHR030C, strain SLT2, stronger effect = lower value): 0.97 | normalized growth (locus YHR079C, strain IRE1 (second series), stronger effect = lower value): 0.967 | normalized growth (locus YHR094C, strain hxt1, stronger effect = lower value): 0.947 | normalized growth (locus YHR129C, strain ARP1, stronger effect = lower value): 0.992 | normalized growth (locus YHR142W, strain chs7, stronger effect = lower value): 0.931 | normalized growth (locus YHR200W, strain rpn10, stronger effect = lower value): 0.987 | normalized growth (locus YIL066C, strain RNR3, stronger effect = lower value): 0.977 | normalized growth (locus YIL073C, strain SPO22, stronger effect = lower value): 0.862 | normalized growth (locus YIR030C, strain dcg1, stronger effect = lower value): 0.985 | normalized growth (locus YJL092W, strain hpr5, stronger effect = lower value): 0.978 | normalized growth (locus YJL095W, strain BCK1 (second series), stronger effect = lower value): 0.972 | normalized growth (locus YJL095W, strain BCK1, stronger effect = lower value): 0.92 | normalized growth (locus YJL115W, strain asf1, stronger effect = lower value): 0.97 | normalized growth (locus YJL129C, strain trk1, stronger effect = lower value): 0.929 | normalized growth (locus YJL134W, strain LCB3, stronger effect = lower value): 1.02 | normalized growth (locus YJL154C, strain vps35, stronger effect = lower value): 0.979 | normalized growth (locus YJL164C, strain tpk1, stronger effect = lower value): 0.97 | normalized growth (locus YJL166W, strain qcr8, stronger effect = lower value): 0.959 | normalized growth (locus YJL168C, strain set2, stronger effect = lower value): 0.986 | normalized growth (locus YJL187C, strain SWE1 (second series), stronger effect = lower value): 0.983 | normalized growth (locus YJL187C, strain SWE1, stronger effect = lower value): 0.978
